Screening results from PubChem.
An excerpt weighted towards active compounds, which were near 21% of everything screened.
NS1 function inh: qHTS Assay for Inhibitors of Influenza NS1 Protein Function; Potency, µM (doses to about 46.1 µM); 270,000 compounds, 0.4% hits; AID 2326, 2010; calls by dose curve; note: actives are rising curves; nearly all actives have a fitted effect of over 50% in size
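A cell-based growth assay was used: compounds that relieve NS1-induced slow growth of budding yeast raise OD600. Assay medium was yeast nitrogen base with ammonium sulphate and -URA supplement, pH 6.0, with 2% galactose.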
Pf growth 48h: Primary qHTS for delayed death inhibitors of the malarial parasite plastid, 48 hour incubation; Potency, µM (titrated, usually from 28.7 µM), actives largely listed as inhibitors; P. falciparum luciferase growth in erythrocytes, 48 h; 310,000 compounds, 5.9% hits
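Growth was read as firefly luciferase luminescence after a 48 h, 37 C, 5% CO2 exposure of compounds to reporter-bearing P. falciparum cultures (0.1% parasitemia, 2% hematocrit final) in Albumax-supplemented RPMI 1640.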
CHX counter: Cycloheximide Counterscreen for Small Molecule Inhibitors of Shiga Toxin; cell reporter, cycloheximide protein synthesis inhibition counterscreen; max response, %; 300,000 compounds, 12% hits; AID 2314, 2010; in the data active = max response mostly above about 13%, no sharp cut-off; inactive = mostly below about 14%; note: read at 38.3 µM for the half of the compounds with a filed dose
Shiga inhibitor: A qHTS for Small Molecule Inhibitors of Shiga Toxin; Vero cells, Shiga toxin protein synthesis inhibition reporter; inhibition, % at 38.7 µM; 290,000 compounds, 9.2% hits; in the data active = inhibition mostly above about 28%, no sharp cut-off; inactive = mostly below about 43%
Pf growth 96h: Primary qHTS for delayed death inhibitors of the malarial parasite plastid, 96 hour incubation; P. falciparum luciferase reporter growth, 96 h; Potency, µM (doses to about 28.7 µM), most hits filed as inhibitors; 320,000 compounds, 6.9% hits; AID 504834, 2011
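P. falciparum expressing integrated firefly luciferase, in erythrocytes at 2% hematocrit, 0.05% parasitemia, incubated with compounds 96 h at 37 C, 5% CO2. Growth inhibition read as loss of luminescence; two-generation exposure targets delayed-death apicoplast inhibitors.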
FBPA Giardia inh: qHTS Assay for Inhibitors of Fructose-1,6-bisphosphate Aldolase from Giardia Lamblia | A8B2U2 | purified Giardia FBPA | Potency, µM (top dose mostly 59.6 µM), actives largely listed as inhibitors | 290,000 compounds, 0.71% hits; note: nearly all actives have a fitted effect of over 55% in size
Target sequence (A8B2U2 whole entry, looked up): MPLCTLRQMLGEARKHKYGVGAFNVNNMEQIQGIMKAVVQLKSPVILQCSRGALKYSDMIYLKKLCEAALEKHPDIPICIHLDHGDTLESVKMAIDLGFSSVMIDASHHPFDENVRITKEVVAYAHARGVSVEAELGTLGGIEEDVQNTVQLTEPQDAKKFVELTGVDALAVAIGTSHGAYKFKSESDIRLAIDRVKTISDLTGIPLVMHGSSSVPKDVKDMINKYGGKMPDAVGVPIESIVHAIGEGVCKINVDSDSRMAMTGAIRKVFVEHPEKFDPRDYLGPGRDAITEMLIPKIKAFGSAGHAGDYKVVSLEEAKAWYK
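Giardia FBPA (40 nM reagent) was preincubated 10 min at RT with compound (up to 57.5 uM final), then substrate plus GAPDH/TPI/NAD/arsenate coupling system with diaphorase/resazurin was added; resorufin fluorescence (525/598 nm) was read after 20 min.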
Each line names hits and unclear results; the compound was inactive in the other large screens; ! = a repeat was not active. Unless noted, calls come from the whole dose curve; as a rule, active = well fitted curve in the direction sought with a large enough effect; inconclusive = small, poorly fitted or top-dose-only effect, or another doubt; inactive = no such curve, though single readings can be large; an effect the other way counts as inactive or inconclusive.

C/C(CC(=O)Nc1cccc(Cl)c1Cl)=N\NC(=O)C(=O)N1CCCC1	none (no result: FBPA Giardia inh)
CCCNC(=O)c1noc2c1CCc1cc(OC)ccc1-2	CHX counter 48, Shiga inhibitor 71 (no result: NS1 function inh)
COC(=O)c1c(-c2ccc(C)cc2)csc1NC(=O)C1CC=CCC1C(=O)O (configuration not stated)	Shiga inhibitor active
COC(=O)C1=C(C)N(Cc2ccccc2)C(=NCCc2c[nH]c3ccccc23)N[C@H]1c1ccccc1	Pf growth 48h inconclusive, Pf growth 96h 8.28µM
N#Cc1c(NC(=O)c2cccc(S(=O)(=O)Nc3ccc(C(=O)O)cc3)c2)sc2c1CCCC2	NS1 function inh inconclusive
[O-][n+]1ccccc1SCc1ccccc1	Pf growth 48h inconclusive (no result: NS1 function inh, CHX counter, Shiga inhibitor, FBPA Giardia inh)
Cc1csc2nc(O)c(C(=O)NC3CCCCC3)c(=O)n12	Pf growth 48h 12µM, Pf growth 96h 5.9µM (no result: NS1 function inh, CHX counter, Shiga inhibitor, FBPA Giardia inh)
Cc1ccc(C(=O)OCC(=O)NCc2ccco2)cc1	none (no result: Pf growth 48h)
COC(=O)c1cc(S(=O)(=O)Nc2cc(S(=O)(=O)N(C)C)ccc2C)oc1C	none
CCOc1ccc(C(=O)Nc2cccc(NC(=O)c3cccs3)c2)cc1[N+](=O)[O-]	Pf growth 96h 12µM
CC(C)CC(=O)Nc1ccc(C(=O)COC(=O)C2=COCCO2)cc1	none (no result: NS1 function inh, CHX counter, Shiga inhibitor, FBPA Giardia inh)
CC(C)CC(NC(=O)c1ccco1)C(=O)Nc1ccc2c(c1)OCCO2 (configuration not stated)	CHX counter 72, Shiga inhibitor 84, Pf growth 96h inconclusive (no result: Pf growth 48h)
O=C(CNC(=O)OCc1ccccc1)NC1CCCCCCC1	none
Nc1c(S(=O)(=O)c2cccs2)c2nc3ccccc3nc2n1Cc1cccs1	Pf growth 48h inconclusive, Pf growth 96h 8.28µM
Cc1ccccc1-c1ncc(CN2CCN(C3CCCCC3)C(CCO)C2)cn1 (configuration not stated)	CHX counter 22.4
O=C(CS(=O)(=O)c1ccccc1)Nc1nnc(Cc2ccccc2)s1	none
CCCCN(C(=O)CCC(=O)Nc1cc(C)on1)C(C(=O)NC1CCCC1)c1ccccc1OCC (configuration not stated)	Pf growth 48h 15µM
CON1C(=O)C(=O)N(OC)C(C)(C)C1(C)C	none
O=C(O)c1cc(NC(=O)c2ccc(Cl)c([N+](=O)[O-])c2)cc(C(=O)O)c1	none (no result: NS1 function inh)
Cc1c(C(=O)NCC2COc3ccccc3O2)oc2ccc(S(=O)(=O)N3CCOCC3)cc12 (configuration not stated)	Pf growth 48h inconclusive
NS(=O)(=O)c1cccc(-n2cnnn2)c1	none
N/C(=N\c1nc2ccccc2o1)NC(=O)c1cccc(Cl)c1	none
CS(=O)(=O)N1N=C(c2ccco2)CC1c1ccc(Cl)cc1 (configuration not stated)	CHX counter 30
Cc1ccc(C(=O)NCCCNC(=O)COc2ccc(Cl)cc2)cn1	none
N#C/C(=C\C=C\c1ccccc1[N+](=O)[O-])C(=O)NCc1ccccc1	Pf growth 48h 3.7µM, CHX counter 31, Pf growth 96h 1.9µM (no result: FBPA Giardia inh)
Cc1c(C(=O)N2CCN(c3ncccn3)CC2)oc2c(Cl)cccc12	Pf growth 48h inconclusive (no result: NS1 function inh, CHX counter, Shiga inhibitor, FBPA Giardia inh)
CCOc1ccc(S(=O)(=O)N2CCN(CCNS(=O)(=O)c3ccc(C)cc3)CC2)cc1	Pf growth 48h inconclusive (no result: NS1 function inh, CHX counter, Shiga inhibitor, FBPA Giardia inh)
COc1cccc(NC(=O)Nc2ccc3c(c2)OCO3)c1	CHX counter 40, Shiga inhibitor 77, FBPA Giardia inh inconclusive
CC(=O)Nc1ccc(SCc2ncc(-c3ccccc3)o2)cc1	CHX counter 44, Shiga inhibitor 90
CN1CCCC(C#CC(O)(c2ccccc2)c2ccccc2)C1 (configuration not stated)	Pf growth 48h inconclusive
C/C(=N\NC(=O)c1ccc(Cl)cc1)c1cccc(NC(=O)c2cccnc2)c1	CHX counter 37.7, Shiga inhibitor 44.9
O=C(Nc1cnc2ccccc2c1)c1ccco1	CHX counter 32.6, Shiga inhibitor 67.5
Nn1c(SCc2cccc(Br)c2)nnc1-c1ccncc1	none
O=c1c2ccccc2oc2ncccc12	CHX counter 55
CN1CCC(Oc2ccccc2Sc2ccc(C(F)(F)F)cc2)CC1	Pf growth 48h inconclusive, Pf growth 96h inconclusive
Cn1ccsc1=NC(=O)c1ccc(CS(C)(=O)=O)cc1	Shiga inhibitor 38.7
O=C1CC(c2ccc(O)cc2)Oc2cc(O)cc(O)c21 (configuration not stated)	CHX counter 14
OC[C@@H](O)[C@@H](O)[C@@H](O)[C@@H](O)c1nc2ccc(Cl)cc2[nH]1	none (no result: Pf growth 48h, CHX counter, Shiga inhibitor, Pf growth 96h, FBPA Giardia inh)
O=C(Nc1nc2c(F)cc(F)cc2s1)c1ccc([N+](=O)[O-])o1	CHX counter 26, Shiga inhibitor 50, Pf growth 96h inconclusive
CN(CC(=O)Nc1ccccc1C(F)(F)F)C(=O)C1CC1	none (no result: NS1 function inh, CHX counter, Shiga inhibitor, FBPA Giardia inh)
CSc1ccccc1OCc1cc(C(=O)N2CCCC2c2nonc2C)no1 (configuration not stated)	CHX counter 47.9, Shiga inhibitor 91.1 (no result: FBPA Giardia inh)
CCC1Sc2ccc(S(=O)(=O)CCC(=O)Nc3c(Cl)cc(OC)cc3OC)cc2NC1=O (configuration not stated)	none
Cc1cc(NC(=S)Nc2cccc3ccccc23)n[nH]1	CHX counter 27.6, Shiga inhibitor 70.4, Pf growth 96h inconclusive (no result: NS1 function inh)
C[C@H](CCC(=O)O)[C@H]1CC[C@@H]2[C@H]3[C@@H](C[C@@H](O)[C@]21C)[C@]1(C)CC[C@H](O)C[C@@H]1C[C@@H]3O	none (no result: CHX counter, Shiga inhibitor, FBPA Giardia inh)
O=C(Nc1ccc2c3c(cccc13)CC2)c1ccco1	CHX counter 19 (no result: Pf growth 96h)
NC(=O)c1ccccc1NC(=O)CC12CC3CC(CC(C3)C1)C2	Pf growth 96h 9.28µM (no result: Shiga inhibitor)
O=C(COc1ccccc1)Nc1nccs1	CHX counter 30, Shiga inhibitor 53, Pf growth 96h inconclusive
O=C(CCCN1CCC(O)(c2cccc(C(F)(F)F)c2)CC1)c1ccc(F)cc1	Pf growth 48h 8.3µM, Pf growth 96h 5.9µM (no result: CHX counter, Shiga inhibitor)
O=C(/C=C/c1ccccc1)N1CCCN(C(=O)/C=C/c2ccccc2)CC1	Pf growth 48h inconclusive, Pf growth 96h inconclusive
CCCCOC(=O)c1ccc(NC(=S)NC(=O)c2ccco2)cc1	Pf growth 48h inconclusive, Pf growth 96h 12µM (no result: FBPA Giardia inh)
COc1ccccc1-n1ccn(CC(=O)Nc2ccc(C)cc2Cl)c(=O)c1=O	none (no result: NS1 function inh, CHX counter, Shiga inhibitor, FBPA Giardia inh)
O=C1Cc2ccccc2N1c1ccccc1	none (no result: Pf growth 48h, Pf growth 96h)
Cc1sc2ccccc2c1CC1=NCCN1	Pf growth 48h inconclusive, Pf growth 96h 8.49µM! (no result: CHX counter, Shiga inhibitor)
O=C(COc1ccccc1)Nc1cccc(-c2nnc(-c3ccccc3)o2)c1	CHX counter 20, Shiga inhibitor 72 (no result: Pf growth 96h)
CCOc1cc2c(cc1OCC)C(c1ccccc1)N(c1ccccc1)C(=O)C2 (configuration not stated)	Pf growth 48h inconclusive, Pf growth 96h 4.1µM
O=S(=O)(Nc1ccccc1OC(F)F)c1ccc(S(=O)(=O)N2CCCC2)cc1	none (no result: NS1 function inh, CHX counter, Shiga inhibitor, FBPA Giardia inh)
COc1cccc(C2=CC(c3ccccc3)n3ncnc3N2)c1 (configuration not stated)	Pf growth 48h inconclusive, Pf growth 96h inconclusive
